In assay [1] the target is ALK tyrosine kinase receptor (Homo sapiens) (UniProt Q9UM73). The conditions noted are these: at 10 µM.
Assay [2] has as its target T1, Activin receptor type-1B (Homo sapiens) (UniProt P36896).
T1 sequence (whole entry): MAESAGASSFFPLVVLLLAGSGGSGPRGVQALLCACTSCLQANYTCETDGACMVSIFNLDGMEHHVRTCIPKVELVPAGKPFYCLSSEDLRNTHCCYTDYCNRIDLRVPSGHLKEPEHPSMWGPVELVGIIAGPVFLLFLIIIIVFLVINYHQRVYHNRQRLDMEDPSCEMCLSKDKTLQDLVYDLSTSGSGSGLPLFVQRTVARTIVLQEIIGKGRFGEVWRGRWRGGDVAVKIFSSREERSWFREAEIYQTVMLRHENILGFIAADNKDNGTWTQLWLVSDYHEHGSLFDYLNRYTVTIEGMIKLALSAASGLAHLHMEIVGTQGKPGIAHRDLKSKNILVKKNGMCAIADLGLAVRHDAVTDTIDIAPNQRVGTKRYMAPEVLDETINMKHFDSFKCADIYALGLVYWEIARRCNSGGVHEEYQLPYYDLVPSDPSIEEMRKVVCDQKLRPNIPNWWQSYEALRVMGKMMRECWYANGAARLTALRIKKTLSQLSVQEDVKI
The settings on record: at 1 µM.

In assay [3] the target is T1, Activin receptor type-1B (Homo sapiens). The conditions noted are these: at 10 µM.
Assay [4] has as its target T2, AMP-activated protein kinase (AMPK) alpha-1/beta-1/gamma-1 (Homo sapiens) (UniProt P54619+Q9Y478+Q13131). The conditions noted are these: at 1 µM.
Assay [5] addresses T2, AMP-activated protein kinase (AMPK) alpha-1/beta-1/gamma-1 (Homo sapiens). The conditions noted are these: at 10 µM.
Assay [6] addresses T3, AMP-activated protein kinase, AMPK (Homo sapiens) (UniProt P54646+O43741+P54619+Q9UGJ0+Q9Y478+Q13131+Q9UGI9). The conditions noted are these: at 1 µM.
Assay [7] has as its target T3, AMP-activated protein kinase, AMPK (Homo sapiens). The conditions noted are these: at 10 µM.
The target of assay [8] is T4, NUAK family SNF1-like kinase 1 (Homo sapiens) (UniProt O60285).
T4 sequence (whole entry): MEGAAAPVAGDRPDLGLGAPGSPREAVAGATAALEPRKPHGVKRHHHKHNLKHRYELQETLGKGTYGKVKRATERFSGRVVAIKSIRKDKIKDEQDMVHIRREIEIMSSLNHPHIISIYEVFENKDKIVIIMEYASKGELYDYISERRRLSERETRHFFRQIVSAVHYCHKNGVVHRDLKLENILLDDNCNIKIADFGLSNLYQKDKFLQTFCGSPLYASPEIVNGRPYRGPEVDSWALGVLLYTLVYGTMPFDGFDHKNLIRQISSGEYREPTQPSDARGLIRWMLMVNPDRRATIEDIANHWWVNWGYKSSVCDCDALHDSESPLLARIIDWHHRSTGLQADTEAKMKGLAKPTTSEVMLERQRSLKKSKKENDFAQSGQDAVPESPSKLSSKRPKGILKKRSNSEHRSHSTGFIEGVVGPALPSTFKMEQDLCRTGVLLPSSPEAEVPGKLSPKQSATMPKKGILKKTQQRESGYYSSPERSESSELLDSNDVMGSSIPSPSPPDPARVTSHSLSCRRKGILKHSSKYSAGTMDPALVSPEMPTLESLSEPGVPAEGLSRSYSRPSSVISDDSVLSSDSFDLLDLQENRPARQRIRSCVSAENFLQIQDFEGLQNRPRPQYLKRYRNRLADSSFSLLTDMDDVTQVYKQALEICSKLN
The conditions noted are these: at 1 µM.

Assay [9] addresses T4, NUAK family SNF1-like kinase 1 (Homo sapiens). The conditions noted are these: at 10 µM.
Assay [10] concerns the target T5, Mitogen-activated protein kinase kinase kinase 5 (Homo sapiens) (UniProt Q99683).
T5 sequence (whole entry): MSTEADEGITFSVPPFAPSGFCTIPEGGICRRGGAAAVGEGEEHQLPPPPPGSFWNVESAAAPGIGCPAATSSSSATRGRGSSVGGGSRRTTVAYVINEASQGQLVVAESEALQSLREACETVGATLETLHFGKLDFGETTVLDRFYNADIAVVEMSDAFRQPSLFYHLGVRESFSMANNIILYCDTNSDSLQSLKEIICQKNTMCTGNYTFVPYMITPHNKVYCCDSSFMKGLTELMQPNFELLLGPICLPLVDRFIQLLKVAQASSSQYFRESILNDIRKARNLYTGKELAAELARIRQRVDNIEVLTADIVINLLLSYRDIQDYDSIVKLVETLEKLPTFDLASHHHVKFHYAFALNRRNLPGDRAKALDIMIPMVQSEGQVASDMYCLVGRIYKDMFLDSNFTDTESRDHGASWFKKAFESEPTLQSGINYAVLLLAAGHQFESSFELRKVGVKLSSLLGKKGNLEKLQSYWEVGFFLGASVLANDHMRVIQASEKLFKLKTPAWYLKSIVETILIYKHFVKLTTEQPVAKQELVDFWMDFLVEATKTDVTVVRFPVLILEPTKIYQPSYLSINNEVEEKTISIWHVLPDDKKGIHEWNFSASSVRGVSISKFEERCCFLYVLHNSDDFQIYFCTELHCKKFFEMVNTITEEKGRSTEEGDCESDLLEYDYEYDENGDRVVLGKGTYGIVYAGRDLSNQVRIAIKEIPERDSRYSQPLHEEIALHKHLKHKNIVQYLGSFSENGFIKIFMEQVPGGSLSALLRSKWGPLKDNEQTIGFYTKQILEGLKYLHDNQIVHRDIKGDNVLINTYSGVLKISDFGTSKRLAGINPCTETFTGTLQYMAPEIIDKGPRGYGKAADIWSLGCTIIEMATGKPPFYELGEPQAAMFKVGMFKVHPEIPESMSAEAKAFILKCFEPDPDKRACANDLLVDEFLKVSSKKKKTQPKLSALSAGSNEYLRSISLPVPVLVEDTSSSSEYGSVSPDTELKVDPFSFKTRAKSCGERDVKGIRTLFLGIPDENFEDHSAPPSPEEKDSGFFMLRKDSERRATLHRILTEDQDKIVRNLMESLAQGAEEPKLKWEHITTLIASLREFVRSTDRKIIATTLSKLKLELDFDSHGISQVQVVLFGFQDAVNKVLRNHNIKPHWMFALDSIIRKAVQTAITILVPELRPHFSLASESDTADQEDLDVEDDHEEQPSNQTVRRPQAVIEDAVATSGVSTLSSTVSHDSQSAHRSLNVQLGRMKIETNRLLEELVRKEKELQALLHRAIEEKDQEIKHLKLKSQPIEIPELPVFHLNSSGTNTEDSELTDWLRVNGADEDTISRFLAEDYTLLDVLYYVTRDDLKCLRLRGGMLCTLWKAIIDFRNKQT
The settings on record: at 1 µM.

For assay [11], the target named is Platelet-derived growth factor receptor alpha (Homo sapiens) (UniProt P16234). The conditions noted are these: at 1 µM.
Assay [12] has the same target. The settings on record: at 10 µM.
Assay [13] concerns the target Platelet-derived growth factor receptor beta (Homo sapiens) (UniProt P09619). The settings on record: at 1 µM.
Assay [14] has the same target. The settings on record: at 10 µM.
The target in assay [15] is T6, 3-phosphoinositide-dependent protein kinase 1 (Homo sapiens) (UniProt O15530).
T6 sequence (whole entry): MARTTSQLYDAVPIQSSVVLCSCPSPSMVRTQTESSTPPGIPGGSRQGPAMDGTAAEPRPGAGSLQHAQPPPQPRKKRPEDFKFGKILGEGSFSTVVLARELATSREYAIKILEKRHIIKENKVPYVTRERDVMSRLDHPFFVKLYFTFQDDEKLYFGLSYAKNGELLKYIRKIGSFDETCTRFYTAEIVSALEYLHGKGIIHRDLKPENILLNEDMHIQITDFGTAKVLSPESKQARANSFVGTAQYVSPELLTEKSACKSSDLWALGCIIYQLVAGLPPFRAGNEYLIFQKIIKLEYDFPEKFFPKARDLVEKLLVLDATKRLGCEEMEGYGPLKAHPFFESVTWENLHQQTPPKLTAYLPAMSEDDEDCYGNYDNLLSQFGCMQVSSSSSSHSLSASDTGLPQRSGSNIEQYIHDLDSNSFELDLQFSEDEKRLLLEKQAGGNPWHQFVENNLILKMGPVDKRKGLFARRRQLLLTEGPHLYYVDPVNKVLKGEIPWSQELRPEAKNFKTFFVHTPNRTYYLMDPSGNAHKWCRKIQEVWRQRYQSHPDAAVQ
The conditions noted are these: at 1 µM.

The target of assay [16] is T6, 3-phosphoinositide-dependent protein kinase 1 (Homo sapiens). The conditions noted are these: at 10 µM.
Assay [17] concerns the target cAMP-dependent protein kinase catalytic subunit alpha (Homo sapiens) (UniProt P17612). The settings on record: at 1 µM.
For assay [18] the target is unchanged. The conditions noted are these: at 10 µM.
The target in assay [19] is RAC-gamma serine/threonine-protein kinase (Homo sapiens) (UniProt Q9Y243). The conditions noted are these: at 1 µM.
Chain of RAC-gamma serine/threonine-protein kinase (Homo sapiens) (Q9Y243 whole entry): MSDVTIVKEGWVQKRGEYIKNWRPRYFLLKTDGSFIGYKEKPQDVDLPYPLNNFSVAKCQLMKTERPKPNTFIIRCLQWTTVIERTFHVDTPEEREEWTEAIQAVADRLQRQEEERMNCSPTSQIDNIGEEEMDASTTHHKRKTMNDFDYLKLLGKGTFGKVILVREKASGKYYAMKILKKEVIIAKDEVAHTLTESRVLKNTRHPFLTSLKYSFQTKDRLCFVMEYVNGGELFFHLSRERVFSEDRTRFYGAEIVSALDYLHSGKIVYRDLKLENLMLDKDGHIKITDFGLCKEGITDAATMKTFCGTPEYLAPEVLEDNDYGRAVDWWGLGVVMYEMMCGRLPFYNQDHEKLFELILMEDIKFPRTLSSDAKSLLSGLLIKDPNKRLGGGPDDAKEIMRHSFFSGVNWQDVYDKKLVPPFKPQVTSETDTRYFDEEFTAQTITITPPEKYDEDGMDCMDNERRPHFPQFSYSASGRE
Assay [20] has the same target. The settings on record: at 10 µM.

T2 sequence (P54619 whole entry): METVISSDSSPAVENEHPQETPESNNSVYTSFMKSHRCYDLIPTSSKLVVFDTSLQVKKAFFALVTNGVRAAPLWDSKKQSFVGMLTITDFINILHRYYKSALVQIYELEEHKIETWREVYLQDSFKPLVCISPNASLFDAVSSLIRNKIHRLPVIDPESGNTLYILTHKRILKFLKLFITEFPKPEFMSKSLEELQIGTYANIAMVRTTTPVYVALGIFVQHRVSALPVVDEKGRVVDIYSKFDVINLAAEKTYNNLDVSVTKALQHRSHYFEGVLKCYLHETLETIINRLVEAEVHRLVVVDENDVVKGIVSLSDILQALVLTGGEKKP
T2 sequence (Q13131 whole entry partner): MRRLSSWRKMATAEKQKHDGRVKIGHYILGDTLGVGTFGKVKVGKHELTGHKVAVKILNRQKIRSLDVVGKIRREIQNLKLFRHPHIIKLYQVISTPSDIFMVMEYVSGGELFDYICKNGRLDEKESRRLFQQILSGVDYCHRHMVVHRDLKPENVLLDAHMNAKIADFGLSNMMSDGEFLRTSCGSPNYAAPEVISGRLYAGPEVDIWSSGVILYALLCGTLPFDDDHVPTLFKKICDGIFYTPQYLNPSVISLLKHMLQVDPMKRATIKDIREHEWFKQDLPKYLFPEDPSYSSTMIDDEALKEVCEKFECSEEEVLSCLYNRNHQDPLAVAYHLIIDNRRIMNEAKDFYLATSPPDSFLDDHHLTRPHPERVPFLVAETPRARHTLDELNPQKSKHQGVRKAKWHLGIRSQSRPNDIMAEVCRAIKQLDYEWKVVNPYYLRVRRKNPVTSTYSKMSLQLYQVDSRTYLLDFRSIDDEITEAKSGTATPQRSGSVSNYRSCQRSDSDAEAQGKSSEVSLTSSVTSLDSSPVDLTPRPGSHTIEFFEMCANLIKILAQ
T2 sequence (Q9Y478 2-270 partner limits assumed): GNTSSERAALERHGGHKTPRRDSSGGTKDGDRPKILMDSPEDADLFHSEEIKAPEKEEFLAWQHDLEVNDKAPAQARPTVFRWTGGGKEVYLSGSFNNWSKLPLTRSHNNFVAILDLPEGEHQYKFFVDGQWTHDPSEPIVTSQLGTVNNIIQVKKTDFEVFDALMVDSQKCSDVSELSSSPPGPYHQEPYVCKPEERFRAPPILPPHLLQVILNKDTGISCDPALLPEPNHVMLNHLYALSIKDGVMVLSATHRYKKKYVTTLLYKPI
Chain of ALK tyrosine kinase receptor (Homo sapiens) (Q9UM73 19-1620 limits assumed): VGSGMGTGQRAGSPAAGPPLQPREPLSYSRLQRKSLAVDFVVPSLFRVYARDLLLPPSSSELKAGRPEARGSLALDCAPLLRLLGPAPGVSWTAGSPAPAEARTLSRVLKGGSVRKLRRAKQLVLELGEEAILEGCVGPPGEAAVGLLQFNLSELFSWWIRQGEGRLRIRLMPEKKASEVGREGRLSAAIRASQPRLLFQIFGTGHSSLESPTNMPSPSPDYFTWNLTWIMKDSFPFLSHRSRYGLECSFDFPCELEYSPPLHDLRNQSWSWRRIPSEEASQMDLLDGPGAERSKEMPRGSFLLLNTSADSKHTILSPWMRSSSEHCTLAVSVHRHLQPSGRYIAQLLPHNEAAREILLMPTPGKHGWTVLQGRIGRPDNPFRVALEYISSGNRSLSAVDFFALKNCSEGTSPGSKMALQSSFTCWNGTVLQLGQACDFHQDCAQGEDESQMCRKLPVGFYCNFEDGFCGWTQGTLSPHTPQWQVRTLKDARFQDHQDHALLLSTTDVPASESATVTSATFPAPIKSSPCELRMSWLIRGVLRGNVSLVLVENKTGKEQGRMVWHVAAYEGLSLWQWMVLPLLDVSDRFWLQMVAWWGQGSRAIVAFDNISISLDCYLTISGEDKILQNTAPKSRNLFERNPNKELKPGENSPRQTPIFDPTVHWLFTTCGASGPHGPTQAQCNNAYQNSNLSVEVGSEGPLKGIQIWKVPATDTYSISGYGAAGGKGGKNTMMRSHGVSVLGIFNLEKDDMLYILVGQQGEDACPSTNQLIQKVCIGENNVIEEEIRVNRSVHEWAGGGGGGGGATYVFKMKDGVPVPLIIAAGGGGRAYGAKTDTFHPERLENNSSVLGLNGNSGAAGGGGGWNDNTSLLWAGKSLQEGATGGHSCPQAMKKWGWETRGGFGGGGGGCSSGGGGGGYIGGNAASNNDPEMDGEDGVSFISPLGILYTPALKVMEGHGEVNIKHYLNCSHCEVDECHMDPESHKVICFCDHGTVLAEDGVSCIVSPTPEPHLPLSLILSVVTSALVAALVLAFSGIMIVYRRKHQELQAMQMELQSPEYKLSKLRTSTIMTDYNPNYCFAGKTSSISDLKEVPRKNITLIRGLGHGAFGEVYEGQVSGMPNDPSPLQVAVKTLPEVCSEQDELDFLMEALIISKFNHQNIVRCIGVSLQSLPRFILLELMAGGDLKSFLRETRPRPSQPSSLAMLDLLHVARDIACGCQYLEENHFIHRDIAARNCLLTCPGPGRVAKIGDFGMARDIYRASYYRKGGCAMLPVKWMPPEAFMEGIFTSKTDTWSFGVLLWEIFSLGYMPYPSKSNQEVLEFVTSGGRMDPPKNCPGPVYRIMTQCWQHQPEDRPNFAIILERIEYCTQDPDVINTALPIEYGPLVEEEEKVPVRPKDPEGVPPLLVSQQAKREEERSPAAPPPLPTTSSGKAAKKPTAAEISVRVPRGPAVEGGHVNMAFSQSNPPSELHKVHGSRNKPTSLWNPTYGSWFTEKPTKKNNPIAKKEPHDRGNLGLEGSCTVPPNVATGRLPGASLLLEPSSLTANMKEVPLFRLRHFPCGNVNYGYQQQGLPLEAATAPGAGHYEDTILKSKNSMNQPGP
Chain of Platelet-derived growth factor receptor beta (Homo sapiens) (P09619 whole entry): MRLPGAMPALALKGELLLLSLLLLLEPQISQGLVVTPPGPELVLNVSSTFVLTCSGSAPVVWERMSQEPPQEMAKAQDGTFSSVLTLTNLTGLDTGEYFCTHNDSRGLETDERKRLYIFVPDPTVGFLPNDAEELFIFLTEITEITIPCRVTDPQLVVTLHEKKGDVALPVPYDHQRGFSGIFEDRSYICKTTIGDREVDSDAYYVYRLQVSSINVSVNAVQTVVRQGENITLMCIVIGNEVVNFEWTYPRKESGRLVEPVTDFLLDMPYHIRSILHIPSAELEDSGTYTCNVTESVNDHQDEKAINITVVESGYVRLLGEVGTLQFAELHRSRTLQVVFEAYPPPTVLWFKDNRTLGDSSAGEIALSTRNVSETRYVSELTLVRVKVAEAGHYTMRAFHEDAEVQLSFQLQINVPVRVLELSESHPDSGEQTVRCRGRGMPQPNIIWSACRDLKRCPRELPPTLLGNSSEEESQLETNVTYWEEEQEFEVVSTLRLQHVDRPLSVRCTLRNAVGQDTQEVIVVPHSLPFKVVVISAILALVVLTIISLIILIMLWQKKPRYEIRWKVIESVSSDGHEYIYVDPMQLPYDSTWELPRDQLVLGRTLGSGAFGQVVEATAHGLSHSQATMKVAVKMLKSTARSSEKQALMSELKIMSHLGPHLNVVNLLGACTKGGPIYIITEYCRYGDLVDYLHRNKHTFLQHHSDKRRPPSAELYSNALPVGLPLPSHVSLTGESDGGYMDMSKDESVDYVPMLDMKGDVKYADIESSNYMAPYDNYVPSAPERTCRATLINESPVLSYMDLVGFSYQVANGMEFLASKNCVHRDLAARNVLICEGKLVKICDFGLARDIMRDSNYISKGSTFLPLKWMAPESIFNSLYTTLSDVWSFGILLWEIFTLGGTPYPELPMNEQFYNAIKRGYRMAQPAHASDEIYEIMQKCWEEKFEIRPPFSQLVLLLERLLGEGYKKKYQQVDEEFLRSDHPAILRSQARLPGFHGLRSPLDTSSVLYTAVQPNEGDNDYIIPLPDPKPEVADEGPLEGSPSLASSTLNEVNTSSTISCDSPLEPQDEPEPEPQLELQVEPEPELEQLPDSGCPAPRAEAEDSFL

For `CC(C)n1cnc2c(NCc3ccccc3)nc(NCCCO)nc21`, the residual activity in [1] was 64%; in [2], 106%; in [3], 111%; in assay [4], 88%; in [5], 87%; in [6], 99%. Besides, the residual activity in assay [7] is 90%; in assay [8], 99%; in [9] it was 83%; in [10] it was 113%; in assay [11], 105%; in [12], 107%. In addition, the residual activity in assay [13] turned out to be 98%; in assay [14] it was 94%; in [15], 107%; in assay [16], 104%; in assay [17], 98%; in [18], 99%. Further, the residual activity is 104% in assay [19] and 90% in assay [20].
In the case of `CCN(CC)CCCCN1c2ccccc2Oc2ccc(Cl)cc21`, the residual activity in assay [1] was 132%; in assay [2] it was 136%; in [3], 100%; in [4], 116%; in [5] it was 100%; in assay [6], 131%. Moreover, the residual activity in assay [7] was 112%; in assay [8], 115%; in assay [9], 87%; in assay [10] it was 96%; in assay [11], 126%; in assay [12], 104%. Moreover, the residual activity in assay [13] turned out to be 119%; in [14] it was 108%; in assay [15], 131%; in [16], 138%; in assay [17], 95%; in [18] it was 147%. The residual activity in assay [19] was determined as 126%; in [20] it was 113%.
Take `Cn1cnc2cc3c(Nc4cccc(Br)c4)ncnc3cc21`: the residual activity in assay [1] stood at 59%; in [2], 123%; in assay [3] it was 82%; in [4], 90%; in [5], 69%; in assay [6], 102%. For the same compound, the residual activity in assay [7] was found to be 65%; in assay [8] it was 99%; in assay [9], 80%; in assay [10] it was 113%; in [11], 108%; in [12], 79%. Also, the residual activity stood at 103% in assay [13]; 81% in assay [14]; 106% in [15]; 92% in assay [16]; 99% in assay [17]; 75% in assay [18]. Moreover, the residual activity in assay [19] was found to be 101%; in assay [20] it was 96%.
As for `Oc1ccc(Nc2nc(-c3ccc(Cl)cc3)cs2)cc1`, the residual activity in assay [1] was found to be 62%; in assay [2] it was 104%; in assay [3] it was 110%; in assay [4] it was 105%; in assay [5], 90%; in assay [6], 119%. For the same compound, the residual activity in assay [7] turned out to be 100%; in [8], 107%; in [9] it was 84%; in assay [10], 96%; in [11], 87%; in assay [12], 83%. Moreover, the residual activity in assay [13] was determined as 117%; in [14] it was 137%; in assay [15], 115%; in [16], 102%; in [17], 100%; in [18] it was 129%. Moreover, the values for the residual activity in assay [19] and in [20] were 123% and 104%, respectively.
